Screening results: PubChem BioAssay, National Center for Advancing Translational Sciences (NCATS)
In the library only some 7.2% were active in any assay of this set; here they are far more common.
Sm TGR inh = blocks Schistosoma mansoni thioredoxin glutathione reductase. Q962Y6. Potency, µM (top dose mostly 114 µM), hits mostly inhibitors. hit rate 3% among 360,000. purified TGR, DTNB reduction, TNB absorbance 405 nm; note: nearly all actives have a fitted effect of over 60% in size
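Kinetic colorimetric format: TGR-catalysed, NADPH-driven DTNB reduction monitored via TNB absorbance. Enzyme dispensed at 20 nM; compound exposure 15 min at room temperature before reaction start.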
Lassa entry inh = blocks Lassa virus binding to or entry into cells. Lassa virus pseudotype entry inhibition, cell reporter. Potency, µM (titrated, usually from 37.9 µM), actives largely listed as inhibitors. hit rate 1.2% among 300,000; calls by dose curve; tested in HEK293 cells; note: nearly all actives have a fitted effect of over 50% in size
RE007 growth inh = less growth of the S. pombe RE007 Vpr strain; Potency, µM (doses to about 92.2 µM), usual class: inhibitors; hit rate 0.21% among 360,000; S. pombe RE007 Vpr strain, BacTiter-Glo ATP luminescence, 24 h; AID 651644; active = well fitted falling curve with a large enough effect; inconclusive = small, poorly fitted or top-dose-only effect; inactive = no such curve, though single readings can be large or run the other way; note: nearly all actives have a fitted effect of over 50% in size
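Fission yeast RE007 carrying one integrated HIV-1 vpr copy, seeded at OD 0.01 in PMG+AL medium with 23 nL pinned compound. Grown 24 h at 30 degrees; viability read by BacTiter-Glo luminescence after 5 min.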
Marburg entry inh = inhibitors of Marburg virus binding or cell entry | hit rate 1.8% among 300,000 | Potency, µM (top dose mostly 37.8 µM), hits mostly inhibitors | AID 540276 | Marburg virus pseudotyped entry inhibition, cell reporter; calls by dose curve; tested in HEK293 cells
FMDV inh = antivirals against foot and mouth disease virus; FMDV antiviral cell-based qHTS; Potency, µM (titrated, usually from 57.9 µM), hits mostly inhibitors; hit rate 1.2% among 410,000; AID 1159524; calls by dose curve; tested in HEK293T cells; note: read-out not given here; nearly all actives have a fitted effect of over 45% in size
HCV inh = HCV inhibition | Potency, µM (highest dose often 41.8 µM), hits mostly inhibitors | hit rate 3.4% among 340,000 | Huh7.5.1 HCVcc-Cre infection, luciferase reporter, 44 h
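HCVcc-Cre virus at an moi near 0.5 was added right after compound to cells cultured 4 h from seeding (1,000 cells/well). Luciferase activity was determined 44 h later, 15 min after substrate addition at RT.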
Each line names hits and unclear results; the compound was inactive in the other large screens. Unless noted, calls come from the whole dose curve; as a rule, active = well fitted curve in the direction sought with a large enough effect; inconclusive = small, poorly fitted or top-dose-only effect, or another doubt; inactive = no such curve, though single readings can be large; an effect the other way counts as inactive or inconclusive.

Cc1cc2cc(CCNC(=O)c3ccc(Br)o3)c(=O)[nH]c2cc1C	Sm TGR inh 35µM
Cc1cc(C)cc(-n2ncc3c2CCCC3NC(=O)c2cc(C)n(C)n2)c1 (configuration not stated)	HCV inh inconclusive (no result: Lassa entry inh, Marburg entry inh)
Fc1cccc(-c2cc3nc4c(c(N5CCOCC5)n3n2)CCCC4)c1	Marburg entry inh inconclusive, HCV inh 3.55µM
COc1cc(-c2cc(C)c3c(OC)ccc(OC)c3n2)cc2c1OCCN(C(=O)C(C)c1n[nH]c(=O)c3ccccc13)C2 (configuration not stated)	none (no result: Sm TGR inh, Lassa entry inh, RE007 growth inh, Marburg entry inh, HCV inh)
O=C(CCS(=O)(=O)c1nc(-c2cccs2)cc(C(F)(F)F)n1)Nc1cc(Br)ccc1O	Sm TGR inh 18µM, Lassa entry inh inconclusive, Marburg entry inh inconclusive, FMDV inh 14µM (no result: RE007 growth inh, HCV inh)
O=C(COc1cccnc1[N+](=O)[O-])c1ccc(Cl)s1	Sm TGR inh 2µM, RE007 growth inh inconclusive
CSc1cc(-c2ccccc2)n(C)c(=O)c1C#N	HCV inh 10µM
O=C(O)CCN1C(=O)/C(=C\c2ccc(-c3nc4ccccc4s3)o2)SC1=S	Sm TGR inh 50µM, Lassa entry inh inconclusive
Cc1ccc(NC(=O)CSCC(=O)Nc2cc(C(F)(F)F)ccc2N2CCOCC2)cc1	Marburg entry inh inconclusive
CC(C)(C)c1ccc(C(=O)N2CCC2(C)C(=O)NCc2cccs2)cc1 (configuration not stated)	FMDV inh inconclusive (no result: Sm TGR inh, Lassa entry inh, Marburg entry inh, HCV inh)
CCCn1c(=N)n(CC(=O)c2ccc([N+](=O)[O-])cc2)c2ccccc21	Marburg entry inh inconclusive, HCV inh 12.6µM
CC(=O)N1CCC2(CC1)CN(Cc1ccc(C#N)cc1)C2	none (no result: Sm TGR inh, Lassa entry inh, RE007 growth inh, Marburg entry inh, HCV inh)
O=C(NCc1cccc(Cl)c1)C1CCN(c2nn3cc(-c4ccc(F)cc4)nc3s2)CC1	none (no result: RE007 growth inh, Marburg entry inh, HCV inh)
C=C[C@](C)(O)CCC=C(C)C	none (no result: Sm TGR inh, Lassa entry inh, RE007 growth inh, Marburg entry inh, HCV inh)
COc1ccc(C(=O)Nc2nc3ccccc3[nH]2)cc1OC	none
Cc1nc(SC(C)C(=O)NCC2CCCO2)c2cc(-c3ccccc3)sc2n1 (configuration not stated)	Lassa entry inh 0.5µM, Marburg entry inh 0.63µM
C=CCN=c1scc(-c2ccc3c(c2)NC(=O)CO3)n1/N=C(\C)c1ccccn1	Sm TGR inh 35.5µM, Lassa entry inh inconclusive, Marburg entry inh inconclusive, FMDV inh 17.8µM, HCV inh inconclusive
COc1ccc(/C=C2\N=C(C)OC2=O)cc1OC	Sm TGR inh 15.8µM (no result: Lassa entry inh, Marburg entry inh)
Cc1ccc(Cn2c(=N)n(CC(=O)c3ccccc3)c3ccccc32)cc1	HCV inh 10µM (no result: Sm TGR inh, Lassa entry inh, Marburg entry inh)
O=C(c1ccco1)N(CCC(c1ccccc1)c1ccco1)Cc1ccc(F)cc1 (configuration not stated)	Lassa entry inh 23.1µM, Marburg entry inh inconclusive, FMDV inh inconclusive, HCV inh inconclusive
COc1ccc(OC)c(NCc2cccn2-c2nnc(N3CCC(C)CC3)s2)c1	none (no result: RE007 growth inh, Marburg entry inh, HCV inh)
CCCN(CCO)CCCc1ccccc1	none
Cc1nn(-c2ccccn2)c2c1C(=O)C(Br)CC2 (configuration not stated)	Sm TGR inh 2.5µM, Marburg entry inh inconclusive, FMDV inh 32µM
CCOc1ccc(S(=O)(=O)N2CCN(c3ccccc3)CC2)cc1C(N)=O	Marburg entry inh inconclusive (no result: RE007 growth inh, HCV inh)
O=C1CS(=O)(=O)N(Cc2ccccc2F)c2ccc(Br)cc21	none (no result: Sm TGR inh, Lassa entry inh, Marburg entry inh)
FC(F)(F)c1cccc(NC(=S)NC(c2ccccc2)c2ccccc2)c1	Marburg entry inh inconclusive, FMDV inh 25µM, HCV inh inconclusive
Cc1cc(S(=O)(=O)NCc2ccccc2)ccc1OCC(=O)NCc1ccccn1	Lassa entry inh inconclusive
O=C(Cc1cccs1)NC1CC(=O)N(c2cccc(F)c2)C1 (configuration not stated)	none (no result: RE007 growth inh, Marburg entry inh, HCV inh)
COc1ccc(Br)cc1CNC(=O)c1ccc2nc(C(C)C)oc2c1	none (no result: RE007 growth inh, Marburg entry inh, HCV inh)
CC1=NN(c2ccccc2)C(=O)/C1=C\C=C\c1ccccc1	Lassa entry inh inconclusive, Marburg entry inh inconclusive, FMDV inh 22µM, HCV inh inconclusive
COCCNc1nc(N)c([N+](=O)[O-])c(NC2CCCCC2)n1	Sm TGR inh inconclusive, HCV inh inconclusive
